KCNK3 block – human KCNK3 channel inhibition, primary screen. O14649. AID 602410. 340,000 tested, 0.84% active. CHO-KCNK3 thallium flux, FluxOR fluorescence; active compounds read low. B-score at 10 µM;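 active = B-score under library mean minus 4 SD, starting fluorescence ratio at most library mean plus 5 SD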;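 also: more negative B-score means stronger inhibition of thallium flux through KCNK3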
KCNK9 block – human KCNK9 channel inhibition; HEK293 KCNK9, FluxOR thallium flux fluorescence; active compounds read low; 310,000 tested, 1.2% active; B-score at 10 µM; Q9NPC2;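 active = ratio B-score over 3 SD below the library mean, with starting fluorescence within 5 SD of its mean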;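 also: negative B-score means less thallium flux so channel inhibition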
TMEM16A act – mouse TMEM16A channel activation, primary screen | Q8BHY3 | HEK293 TMEM16A/YFP-H148Q/I152L, iodide quench fluorescence; active compounds read low | B-score at 10 µM | 340,000 tested, 0.3% active | AID 623877;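 active = fluorescence-ratio B-score plate-corrected deviation score at least 3 library SD below zero, with starting fluorescence score within 5 deviations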;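 also: channel opened by trigger with iodide after compound preincubation; score built on the fluorescence ratio of max minus min over baseline; more negative score means more quench and so TMEM16A activation or potentiation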
TMEM16A inh – mouse TMEM16A channel inhibition, primary screen | Q8BHY3 | HEK293 TMEM16A/YFP iodide influx fluorescence, ionomycin | normalized B-score (activity score, 25-100; higher = stronger inhibition) at 10 µM | 310,000 tested, 1.2% active;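 active = ratio plate-corrected score three or more library SD toward inhibition, starting fluorescence score within five deviations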;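 also: score derived from kinetic fluorescence span divided by baseline fluorescence per well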
Kir21 inh – blocks the mouse Kir2.1 inward-rectifier potassium channel | HEK293-Kir2.1, FluxOR thallium flux fluorescence; active compounds read low | B-score at 10 µM | 310,000 tested, 0.85% active | AID 1672;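 active = fluorescence ratio B-score at or below minus 3 SD of library scores, with starting-brightness B-score within 2 SD, cut at about -4.2 in these data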;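 also: channel flux triggered by added potassium and thallium sulfate stimulus; B-score of peak minus minimum fluorescence over baseline after thallium stimulus; more negative B-score means stronger Kir2.1 block with less thallium influx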
KCNK9 inh conf – human KCNK9 inhibitor confirmation | shares compounds with KCNK9 block | inhibition, % at 10 µM | 4,900 tested, 43% active | HEK293 KCNK9 cells, FluxOR thallium flux fluorescence | AID 492992;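 active = thallium signal inhibited by more than 5 SD of the compound-free buffer control wells, on both duplicate plates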;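 also: 0% = assay buffer control wells without compound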
Kir21 sel – mouse Kir2.1 off-target activity of KCNK9 modulators; AID 492993; 4,900 tested, 4% active; shares compounds with KCNK9 block; Kir2.1 cells, FluxOR thallium flux fluorescence; inhibition, % at 10 µM;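 active = thallium signal drop more than 5 SD beyond the mean of the no-compound control wells, seen in both duplicate plates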;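 also: signal is fluorescence rise after thallium addition divided by baseline fluorescence; plate controls were assay buffer only for no effect and full block by chlorpromazine control for full effect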
KCNK9 uninduced – second counter-screen for KCNK9 modulators: effect in non-induced cells. AID 492997. 4,900 tested, 40% active. shares compounds with KCNK9 block. inhibition, % at 10 µM. non-induced KCNK9-HEK293, FluxOR thallium flux;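 active = thallium signal drop beyond 5 SD of the untreated control mean, on both duplicate plates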;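 also: plate controls were buffer only IC0 wells for no effect and SID17386958 at its maximal inhibitory level for full effect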
TMEM16A reconf – reconfirmed blocker of mouse TMEM16A calcium-activated chloride channel | shares compounds with TMEM16A inh | HEK293 TMEM16A/YFP-H148Q, iodide quench fluorescence; ionomycin added to raise cell calcium | AID 652189 | 2,300 tested, 39% active | inhibition, % at 10 µM;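 active = mean duplicate percent inhibition, scaled so buffer wells are 0 and the reference blocker 100, over three buffer SD above buffer mean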
HEK293 Ca mobil – alters calcium mobilization in TMEM16A HEK293 cells, counter-screen | shares compounds with TMEM16A inh | calcium response (% of ionomycin), % at 10 µM | 2,300 tested, 2% active | TMEM16A/YFP HEK293, Fluo4 calcium mobilization;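 active = duplicate-averaged calcium signal over 20% of the ionomycin maximum, relative to buffer baseline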;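 also: each well's signal is peak minus trough fluorescence divided by its pre-addition baseline; 0% = buffer wells and 100% = ionomycin wells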
YFP-HEK293 quench – acts in parental YFP-HEK293 cells lacking TMEM16A, counter-screen | AID 652233 | YFP ratio F(max-min)/F0 at 10 µM | iodide YFP quench, ionomycin | shares compounds with TMEM16A inh | 2,300 tested, under 10 active;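 active = yellow fluorescent protein signal ratio exceeding the buffer control mean by over 5 SD of those controls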;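 also: ratio is mean of duplicate wells from kinetic YFP trace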
ClC-1 rat inh – selectivity of TMEM16A inhibitors: inhibition of rat ClC-1 chloride channel. CHO ClC-1-YFP, iodide influx fluorescence quench; iodide control reads 0, buffer control 100. 2,300 tested, under 10 active. ratio percent, % at 10 µM. shares compounds with TMEM16A inh;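 active = duplicate-mean ratio percent above the mean of iodide-only control wells, which defines zero, plus 5 of their SD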;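 also: higher percent means stronger block of ClC-1 iodide influx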
Starred values were filed as active, the others as inactive; i = inactive; · = no result shown. Shown are actives, neighbours in structure and some others; about 3.5% of the full set was active somewhere.

SMILES	KCNK3 block	KCNK9 block	TMEM16A act	TMEM16A inh	Kir21 inh	KCNK9 inh conf	Kir21 sel	KCNK9 uninduced	TMEM16A reconf	HEK293 Ca mobil	YFP-HEK293 quench	ClC-1 rat inh
CCOC(=O)c1nnn(-c2nonc2-n2cccc2)c1CN1CCC(C)CC1	-9.12*	-9.3*	·	100*	-1.35	i	i	32.0%*	17.5%*	i	-1.2	-3.0
COC(=O)CNC(c1ccccc1)c1cc(Br)ccc1NC(=O)OCc1ccccc1 (stereo not drawn)	i	-18.1*	i	i	-1.47	74.0%*	i	63.5%*	i	i	-1	-7.0
COC(=O)C1=C(C(=O)OC)SC(=C2C(=S)C(C)(C)N(C(=O)CC(C)C)c3ccccc32)S1	i	-11.1*	i	25*	-1.31	26.0%*	i	32.0%*	i	i	-1.14	-12.5
COc1ccccc1C(CC(=O)c1ccccc1)CC(=O)c1ccccc1	i	-8.63*	i	100*	0.18	30.5%*	i	31.0%*	i	i	-0.96	-14.0
COc1ccc(Nc2nc(-c3cc4cccc(OC)c4oc3=O)cs2)cc1	i	i	i	i	0.05	·	·	·	·	·	·	·
O=C1c2ccccc2C(=O)N1CCCCSc1nc2ccccc2o1	i	i	i	25*	1.05	i	i	i	20.5%*	i	-1.2	1.0
CCCCCCCC(=O)NNC(=O)c1c(O)c2ccccc2n(CC)c1=O	i	i	i	i	2.87	i	i	i	·	·	·	·
COc1ccc(CNS(=O)(=O)c2cc(CN3C(=O)c4cccnc4C3=O)ccc2OC)cc1	i	i	i	i	0.66	·	·	·	·	·	·	·
O=C(OCc1ccccc1Cl)c1ccccc1C(=O)c1ccccc1	i	-8.73*	i	100*	-1.57	i	41.0%*	37.5%*	i	i	-0.915	-17.5
O=C(CC1C=Cc2ccccc2N1C(=O)c1ccccc1)c1ccccc1 (stereo not drawn)	i	-13.4*	i	100*	0.51	29.5%*	i	i	19.5%*	i	-1.11	-2.5
O=C(CSc1ccc(Cl)cc1)N1CCN(c2ncc(C(F)(F)F)cc2Cl)CC1	i	i	i	100*	0.6	i	i	i	i	i	-0.925	2.5
CCN(Cc1ccccc1)C(=O)CN1C(=O)COc2ccc(S(=O)(=O)N3CCCCCC3)cc21	i	i	i	i	-1.63	·	·	·	·	·	·	·
CC(C)(C)OC(=O)N1CCN(c2ccc(CNC(=O)c3ccc(Cl)cc3)cc2)CC1	i	i	i	100*	0.84	i	i	i	22.5%*	i	-1.13	-12.0
Fc1ccc2c(c1)Sc1ccc(Cl)cc1CC2N1CCN(CCC2OCCO2)CC1 (stereo not drawn)	i	i	i	i	-0.56	i	i	i	·	·	·	·
Nc1c(C(=O)c2ccccc2)sc(Nc2ccccc2)c1S(=O)(=O)c1ccccc1	i	i	i	i	-0.05	i	i	i	·	·	·	·
COc1ccc(CCNC(=O)N2c3ccccc3Sc3ccccc32)cc1	i	i	i	100*	-2.63	i	i	i	53.0%*	i	-0.871	-14.0

Compound activity from PubChem BioAssay.
